DT40 TDP1 no CPT: qHTS for Inhibitors of human tyrosyl-DNA phosphodiesterase 1 (TDP1): qHTS in cells in absence of CPT | DT40 Tdp1-/- hTDP1 cells, no CPT, ATP luminescence, 48 h | Potency, µM (doses to about 46.2 µM), for inactives: at the highest dose activity change, negative = growth inhibition, hits mostly inhibitors | AID 686978, 2013 | actives 15% (n = 420,000); also: potency is read from the fitted curve at half-maximal effect; nearly all actives have a fitted effect of over 55% in size
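Chicken DT40 Tdp1-/- cells complemented with human TDP1, screened without camptothecin (DMSO vehicle only), 400 cells/well. Compounds pin-transferred, cells incubated at 37 °C for at least 48 hr. Growth read as ATP-dependent luminescence (CellTiter-Glo, 30 min at RT).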
IL1B secr inh: inflammasome signaling inhibition, IL-1 beta readout; actives 4.7% (n = 360,000); THP-1 LPS/ATP IL-1B secretion, AlphaLISA, 16 h; hits give low values; activity change, % at 57.5 µM; AID 743279; in the data active = activity change below about -50%; inconclusive = mostly about -30% to -49%
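THP-1 cells pretreated 1 hr with compounds (up to 57.5 uM final), then stimulated with LPS (250 ng/mL final) plus ATP (1.25 mM final); secreted IL-1B measured by AlphaLISA after 16 hr, decreased signal indicating inhibition.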
ALOX12 inh: ALOX12 (human) lipoxygenase inhibition. P18054. purified 12hLO, xylenol orange hydroperoxide absorbance. Potency, µM (doses to about 108 µM), without a hit: at the highest dose activity change, negative = inhibition, actives largely listed as inhibitors. actives 1.1% (n = 580,000). AID 1671190; also: potency is read from the fitted curve at half-maximal effect
Target sequence (P18054 whole entry, looked up): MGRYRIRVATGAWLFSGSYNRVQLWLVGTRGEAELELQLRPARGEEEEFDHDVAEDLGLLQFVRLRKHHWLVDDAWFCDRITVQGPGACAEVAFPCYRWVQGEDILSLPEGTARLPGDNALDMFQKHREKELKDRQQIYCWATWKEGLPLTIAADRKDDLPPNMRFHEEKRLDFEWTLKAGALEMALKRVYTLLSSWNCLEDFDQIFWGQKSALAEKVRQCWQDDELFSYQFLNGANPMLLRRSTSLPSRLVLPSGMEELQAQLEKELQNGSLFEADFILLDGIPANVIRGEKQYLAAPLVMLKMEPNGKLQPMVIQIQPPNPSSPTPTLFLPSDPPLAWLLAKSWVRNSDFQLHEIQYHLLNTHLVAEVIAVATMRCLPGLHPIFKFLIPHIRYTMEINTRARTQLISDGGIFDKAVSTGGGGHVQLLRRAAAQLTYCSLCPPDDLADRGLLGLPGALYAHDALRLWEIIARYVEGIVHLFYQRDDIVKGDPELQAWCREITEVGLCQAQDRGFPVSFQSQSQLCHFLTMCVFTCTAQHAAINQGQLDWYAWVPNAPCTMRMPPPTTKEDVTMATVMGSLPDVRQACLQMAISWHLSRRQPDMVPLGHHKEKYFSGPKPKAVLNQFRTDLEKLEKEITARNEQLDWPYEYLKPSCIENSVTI
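Purified human 12hLO at 150 nM in 25 mM Hepes, 0.01% Triton X-100, pH 7.0, preincubated 15 min at room temperature with compound. Reaction started with 40 uM arachidonic acid, 30 min at room temperature. Hydroperoxide measured by Fe-xylenol orange, 573/405 nm absorbance ratio.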
HT1080 IDH1KD tx: kills HT-1080 cells with IDH1 knockdown | HT-1080 IDH1 knockdown viability, ATP luminescence, 48 h | Potency, µM (doses to about 46.1 µM), for the others: top-dose activity, negative = toxicity, actives largely listed as cytotoxic | actives 2% (n = 360,000) | AID 686971;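 also: potency is read from the fitted curve at half-maximal effect; 0% = DMSO wells and -100% = cell-free medium wells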
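Cytotoxicity counter-line: IDH1KD HT-1080, 48 h, CellTiter-Glo. Curves classed by r2, magnitude and activity.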
DT40 TDP1 CPT: growth inhibition of DT40 Tdp1-/-;hTDP1 cells with camptothecin (screen for TDP1 inhibitors); chicken DT40 Tdp1-/-;hTDP1 cells + 20 nM CPT, ATP luminescence, 48 h; Potency, µM (series often up to 46.2 µM), without a hit: top-dose activity change, negative = growth inhibition, most hits filed as inhibitors; actives 12% (n = 420,000); AID 686979; also: potency is read from the fitted curve at half-maximal effect; nearly all actives have a fitted effect of over 55% in size
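Chicken DT40 Tdp1-/- cells stably complemented with human TDP1 were seeded at 400 cells/well in medium containing 20 nM camptothecin, exposed to pin-transferred compounds, and grown at 37 °C for at least 48 hr. Viability was read as ATP luminescence.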
HT1080NT lethal: kills 2HG-producing HT-1080-NT fibrosarcoma cells; HT-1080-NT fibrosarcoma viability, CellTiter-Glo ATP luminescence, 48 h; Potency, µM (highest dose often 46.1 µM), for inactives: at the highest dose activity, negative = less viability, actives largely listed as cytotoxic; actives 1.6% (n = 360,000); AID 686970;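 also: NT is the 2HG producing partner of a matched IDH1 knockdown line; potency is read from the fitted curve at half-maximal effect; 0% = DMSO-treated cells and -100% = media-only wells without cells; nearly all actives have a fitted effect of over 55% in size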
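Read-out is CellTiter-Glo luminescence after 10 minutes at room temperature, following 48 hours' compound treatment of HT-1080-NT cells (750 cells/well, RPMI, 5% FBS, 37 degrees C).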
Active calls of the source: *; [ ] = remark or other dose. Many of the other results were omitted from the sample, so hits are more common in it than they were. Unless noted, calls follow the shape of the dose curve; as a rule, active = well fitted curve in the direction sought with a large enough effect; inconclusive = small, poorly fitted or top-dose-only effect, or another doubt; inactive = no such curve, though single readings can be large; an effect the other way counts as inactive or inconclusive. Unless noted, % is scaled to controls: 0 for no effect and ±100 for the full control effect.

O=[N+]([O-])C1C(c2ccccc2)C12c1ccccc1-c1ccccc12 (configuration not stated) was read as DT40 TDP1 no CPT 1µM*, IL1B secr inh -67*, HT1080 IDH1KD tx 6.5µM*, DT40 TDP1 CPT 1µM* and HT1080NT lethal 5.8µM*.
CCc1ccc(Nc2nc3ccccc3c3nnc(C)n23)cc1 was read as DT40 TDP1 no CPT 10µM*, ALOX12 inh inconclusive and DT40 TDP1 CPT 8.2µM*.
For COc1ccc(CN2CCCC3(CC(C(C)C)=NO3)C2)cc1 (configuration not stated) the results were ALOX12 inh -1%[6.33 µM].
`CC(C)[C@@H]1CN(C(=O)CCn2ccc(=O)[nH]c2=O)C[C@H]1NS(C)(=O)=O` gave ALOX12 inh 6%.
CC(C(=O)Nc1ccc2[nH]c(=O)[nH]c2c1)N(C)Cc1c(F)cccc1Cl (configuration not stated) was read as ALOX12 inh -27%.
Cn1cnc(S(=O)(=O)N2CCCCC2c2nc(-c3ccncc3)n[nH]2)c1 (configuration not stated) was read as ALOX12 inh 6%.
COc1ccc(C(=O)/C=C/c2ccc(OC)c(COc3ccccc3F)c2)cc1 was read as DT40 TDP1 no CPT inconclusive, IL1B secr inh -90*, ALOX12 inh -5%, HT1080 IDH1KD tx -13%, DT40 TDP1 CPT 26µM* and HT1080NT lethal -6%.
COc1ccc(N2Cc3cccc(C(=O)Nc4ccc(Cl)cc4)c3C2=O)cc1 was read as DT40 TDP1 no CPT 21µM*, ALOX12 inh inconclusive and DT40 TDP1 CPT 8.2µM*.
Screening O=C(Nc1ccc2nc(SCC(=O)N3CCc4ccccc43)sc2c1)c1cccc(Cl)c1 returned DT40 TDP1 no CPT inconclusive, ALOX12 inh -22% and DT40 TDP1 CPT inconclusive.
COc1ccccc1-c1ccc2ncnc(NC3CCNCC3)c2c1 was read as DT40 TDP1 no CPT -29%, ALOX12 inh -12% and DT40 TDP1 CPT inconclusive.
`COc1ccc(-c2cc(C(C)=O)c(C)n2CCC(=O)NCc2ccc(C)cc2)cc1` gave DT40 TDP1 no CPT inconclusive, ALOX12 inh -34% and DT40 TDP1 CPT inconclusive.
Screening O=C(Nc1ccc(C(F)(F)F)cc1)C1CCCCN1S(=O)(=O)c1ccccc1 (configuration not stated) returned DT40 TDP1 no CPT 29µM*, IL1B secr inh -24, ALOX12 inh inconclusive, HT1080 IDH1KD tx -2%, DT40 TDP1 CPT 9.2µM* and HT1080NT lethal 2%.
`O=S(=O)(CCSc1nnnn1C1CC1)c1cc(Cl)ccc1Cl` gave ALOX12 inh -25%.
Screening O=C1c2ccccc2NC(c2cccc(Cl)c2)N1CCCN1CCOCC1 (configuration not stated) returned ALOX12 inh -3%.
For O=C(COC(=O)CCc1nc2ccccc2s1)Nc1ccc([N+](=O)[O-])cc1C(F)(F)F the results were ALOX12 inh -4%.
`Cc1ccc(NCc2ccc(O)c3ncccc23)cc1` gave DT40 TDP1 no CPT inconclusive, IL1B secr inh -3, ALOX12 inh 4µM*, HT1080 IDH1KD tx -25%, DT40 TDP1 CPT inconclusive and HT1080NT lethal 1%.
Screening O=C(Nc1ccc(F)cc1)Nc1ccc(N2CCCC2)c(S(=O)(=O)Nc2ccccc2Cl)c1 returned DT40 TDP1 no CPT 23µM*, IL1B secr inh -60*, ALOX12 inh -7%, HT1080 IDH1KD tx 23µM*, DT40 TDP1 CPT 23µM* and HT1080NT lethal inconclusive.
Screening Cc1ccc(C(=O)NCCN2C3=NC[C@H](C)N3C[C@H]2Cc2ccc(O)cc2)cc1Br returned DT40 TDP1 no CPT 21µM*, IL1B secr inh -20, ALOX12 inh -27%, HT1080 IDH1KD tx 1%, DT40 TDP1 CPT 21µM* and HT1080NT lethal -1%.
O=C(Nc1nc(COc2ccccc2)cs1)C12CC3CC(CC(C3)C1)C2 was read as DT40 TDP1 no CPT inconclusive, IL1B secr inh -28, ALOX12 inh 28µM*, HT1080 IDH1KD tx inconclusive, DT40 TDP1 CPT 22µM* and HT1080NT lethal 6.3µM*.
CN(C)c1ccc(/C=C/c2ccnc3c(Cl)ccc(Cl)c23)cc1 was read as DT40 TDP1 no CPT 10µM* and DT40 TDP1 CPT 11µM*.
`COc1ccc(C)cc1NC(=O)c1ccccc1N(C)S(=O)(=O)c1ccccc1` gave DT40 TDP1 no CPT 21µM*, IL1B secr inh -14, ALOX12 inh 18%, HT1080 IDH1KD tx -10%, DT40 TDP1 CPT inconclusive and HT1080NT lethal -8%.
For O=C(NNC(=O)C1CCCCC1)c1cc(F)cc(F)c1 the results were ALOX12 inh 13%.
`Cc1cc(N2CCN(S(=O)(=O)c3ccccc3)CC2)c2ccccc2n1` gave DT40 TDP1 no CPT 18µM*, IL1B secr inh -15, ALOX12 inh 0%, HT1080 IDH1KD tx inconclusive, DT40 TDP1 CPT 16µM* and HT1080NT lethal inconclusive.
`O=C(NNC(=S)Nc1ccccc1)c1cc(-c2cccnc2)nc2ccccc12` gave DT40 TDP1 no CPT -14%, IL1B secr inh -7, ALOX12 inh inconclusive, HT1080 IDH1KD tx -6%, DT40 TDP1 CPT -21% and HT1080NT lethal 5%.
Screening O=C(Nc1ccc(-n2ccc(C(F)(F)F)n2)cc1)Nc1cccc(Cl)c1 returned ALOX12 inh 0%.
Screening COc1ccc(C(C)NC(=O)c2[nH]c3c(c2C)C(=O)CCC3)cc1F (configuration not stated) returned ALOX12 inh -20%.
CCN1CCN(Cc2ccc(NC(=O)c3cc(NC(=O)N4CCNC4=O)cc(OC)c3)cc2C(F)(F)F)CC1 was read as DT40 TDP1 no CPT 21µM*, IL1B secr inh 50, ALOX12 inh inconclusive, HT1080 IDH1KD tx -23%, DT40 TDP1 CPT 16µM* and HT1080NT lethal -11%.

Screening data as filed in PubChem BioAssay.
